Measured values as given in PubChem BioAssay (NCATS).
Records with an inconclusive call do not appear. Values without a mark were called inactive. The source made the active and inactive calls. Calls come from the whole dose curve; as a rule, active = well fitted inhibition curve with a large enough effect; inconclusive = small, poorly fitted or top-dose-only effect; inactive = flat fitted curve, though single readings scatter.

experiment: P-glycoprotein substrates identified in KB-8-5-11 adenocarcinoma cell line, qHTS therapeutic library screen (AID 1346987); conditions: KB-8-5-11 (P-gp overexpressing) viability, CellTiter-Glo, 72 h; series mostly up to 44.5 µM; note: nearly all actives have a fitted effect of over 65% in size
Method in brief: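 Steps: plate 500 KB-8-5-11 cells/well in DMEM + 10% FCS (colchicine removed); pin compounds in dose-response; incubate 72 h, 37 degree C, 5% CO2; add CellTiter-Glo, 5 min; read luminescence.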
% is set by controls: 0 for no effect and ±100 for the full control effect; potency is the fitted concentration of half-maximal effect.

Which activity change, negative = cytotoxicity does the source give for `CC(=O)N[C@H]1[C@H](O[C@H]2CC[C@@]3(C)C(CC[C@]4(C)C3CC=C3C5CC(C)(C)CC[C@]5(C(=O)O)[C@H](O)C[C@]34C)C2(C)C)O[C@H](CO[C@@H]2OC[C@H](O)[C@H](O)[C@H]2O[C@@H]2OC[C@@H](O)[C@H](O)[C@H]2O)[C@@H](O)[C@@H]1O` (some centres undefined) here?
The activity change, negative = cytotoxicity was 5.39% [at 9.29 µM].

With `CC1OC(OC2C(OC3C(O[C@H]4CC[C@@]5(C)C(CC[C@]6(C)C5C(=O)C=C5C7CC(C)(C)CC(O)[C@]7(C)CC[C@]56C)C4(C)C)OC(C(=O)O)C(O)C3O)OCC(O)C2O)C(O)C(O)C1O` (some centres undefined) as the molecule, how does the activity change, negative = cytotoxicity read?
The activity change, negative = cytotoxicity was 7.36% [at 9.29 µM].

Which Potency does the source give for `Cc1cccc2c1NC(=O)C2(c1ccc(O)cc1)c1ccc(O)cc1` here?
The Potency was “inactive”.

With `COc1cc(C2Oc3c(OC)cc(CCCO)cc3C2CO)ccc1O[C@H]1O[C@H](C)[C@@H](O)[C@H](O)[C@@H]1O` (some centres undefined) as the molecule, how does the Potency read?
The Potency was “inactive”.

Which Potency does the source give for `CCN(CC)CCN(Cc1ccc(-c2ccc(C(F)(F)F)cc2)cc1)C(=O)Cn1c(SCc2ccc(F)cc2)nc(=O)c2c1CCC2` here?
Its Potency is 18.4 µM (active).

Which activity change, negative = cytotoxicity does the source give for `CC(=O)C1=C(C)N(c2cccc(C(F)(F)F)c2)C(=O)N[C@H]1c1ccc(C#N)nc1` here?
Its activity change, negative = cytotoxicity is -2.98% [at 9.29 µM].

For `O=C(O)/C=C/c1ccc(-c2ccc(O)c(C34CC5CC(CC(C5)C3)C4)c2)cc1`, which Potency is on record?
The Potency was 0.58 µM (active).

For `CCOCc1nc2c(N)nc3ccccc3c2n1CC(C)(C)O`, which Potency is on record?
The Potency was “inactive”.

Which Potency does the source give for `CC1=CC(=O)CC(C)(C)C1/C=C/C(C)O[C@@H]1O[C@H](CO)[C@@H](O)[C@H](O)[C@H]1O[C@@H]1OC[C@](O)(CO)[C@H]1O` (some centres undefined) here?
Its Potency is “inactive”.
